For six molecules, composite z-score and z-score results are on record in PubChem BioAssay.

Assay [1] concerns Plasmodium falciparum Sir2 (PF13_0152, Sir2A). Description: Plasmodium falciparum Sir2A binding compounds – biochemical, small-molecule microarray, 635 nm fluorescence, primary screen (AID 1098).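 Further: score merges spot fluorescence intensity with its signal-to-noise ratio.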 The note with it: fluorescence 635 nm, higher = more signal.
The nature of assay [2]: probe aDKK1 binding to arrayed compounds – biochemical, biotinylated probe, 635/667 nm fluorescence, primary screen (AID 1099).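 Further: score merges 667nm spot fluorescence with signal to noise across triplicate slides.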 The following applies: small-molecule microarray, higher = more signal.
A short description of assay [3]: probe aCHRDL2 binding to arrayed compounds – biochemical, biotinylated probe, 635/667 nm fluorescence, primary screen (AID 1100). The following applies: small-molecule microarray, higher = more signal.
The nature of assay [4]: change in splice reporter luminescence, either direction, cell-based, HEK293, spliceosome inhibition project, primary screen (AID 1101).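 Further: HEK293 cells carrying a splicing-competent luciferase reporter gene; test concentration not given here.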 The note with it: HEK293 splicing luciferase reporter, 24 h, higher = more signal, called active from +8 up or from −8 down. In general terms: In a reporter assay the amount or activity of a reporter protein is the signal.
Assay [5] concerns the target Fibroblast growth factor 10 (Homo sapiens) (UniProt O15520). Description: compounds binding fibroblast growth factor 10 – biochemical, small-molecule microarray, 635 nm fluorescence, primary screen (AID 1102). The note with it: FGF10 binding, fluorescence 635 nm, higher = more signal.
Assay [6] deals with glycogen synthase kinase-3 (GSK3A per assay name; protocol says GSK3B). Description: compounds binding glycogen synthase kinase-3 – biochemical, small-molecule microarray, 635 nm fluorescence, GSK3A, primary screen (AID 1103). Further: the record names both GSK3A and GSK3B. The note with it: fluorescence 635 nm, higher = more signal.
For assay [7], the target named is Epidermal growth factor receptor (Homo sapiens) (UniProt P00533). Description: compounds binding epidermal growth factor receptor – biochemical, small-molecule microarray, 635 nm fluorescence, primary screen (AID 1104).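 Further: score merges 667 nm emission intensity with spot signal to noise over triplicate slides.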 The note with it: EGFR binding, higher = more signal.
The target in assay [8] is Follistatin-related protein 3 (Homo sapiens) (UniProt O95633). Description: compounds binding follistatin-related protein 3 – biochemical, small-molecule microarray, 635 nm fluorescence, primary screen (AID 1105).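 Further: score merges emission near 667 nm and signal to noise per printed spot across three slides.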 The note with it: FSTL3 binding, higher = more signal.
Assay [9] addresses Dickkopf-related protein 1 (Homo sapiens) (UniProt O94907). As to the kind of experiment: small molecules binding DKK1 protein – biochemical, small-molecule microarray, 635 nm fluorescence scan, primary screen (AID 1106).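 Further: score merges emission near 667 nm with signal to noise over three replicate slides.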 The following applies: higher = more signal.
Assay [10] deals with Inhibin beta A chain (activin A). Description: small molecules binding activin A – biochemical, small-molecule microarray, 635 nm fluorescence scan, primary screen (AID 1107).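 Further: mouse activin A protein probed at 4.33 µg/mL on printed slides; score merges bound-protein fluorescence near 667 nm with spot signal-to-noise.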 The following applies: INHBA, higher = more signal.
Assay [11] deals with Human papillomavirus type 1a protein E7 (residues 44-93). As to the kind of experiment: small molecules binding HPV E7 44-93 – biochemical, small-molecule microarray, residues 44-93, 635 nm fluorescence, primary screen (AID 1108).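 Further: E7 fragment applied at 1 µg/mL in TBST for 1 h at 4 C; score combines spot fluorescence with its signal to noise ratio.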 The note with it: fluorescence 635 nm, higher = more signal.
Assay [12] is described as follows: hepatitis C replication reporter changes, two-sided – Huh7 cells, luciferase reporter, HCV replication inhibitor project, primary screen (AID 1109).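 Further: huh7 hepatoma cells harbouring a luciferase neomycin HCV replicon reporter; luciferase luminescence as measure of HCV replicon replication; test concentration not given here.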 The following applies: Huh7 HCV replicon luciferase reporter, 48 h; higher = more signal.
Assay [13] addresses Left-right determination factor 2 (Homo sapiens) (UniProt O00292). As to the kind of experiment: small molecules binding LEFTY2 protein – biochemical, small-molecule microarray, 635 nm fluorescence scan, primary screen (AID 1110). The note with it: higher = more signal.
For assay [14], the target named is Calmodulin-1 (Homo sapiens) (UniProt P0DP23). Description: small molecules binding calmodulin-1 with EGTA – biochemical, small-molecule microarray, Cy5-labelled CALM1, profiling panel (AID 1111).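 Further: labelled calmodulin applied in Tris saline Tween buffer holding calcium plus EGTA and DTT.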 The note with it: Cy5-CALM1 binding fluorescence, higher = more signal.
The target is the same in assay [15]. Description: small molecules binding Ca-loaded calmodulin-1 – biochemical, small-molecule microarray, Cy5-labelled CALM1, plus calcium, artefact control for SMM control-protein annotation, profiling panel (AID 1112).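 Further: score merges spot fluorescence with signal to noise from triplicate slides.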 The note with it: Cy5-CALM1 binding fluorescence, higher = more signal.
Assay [16] is described as follows: probe aWnt5a binding to arrayed compounds – biochemical, biotinylated probe, 635/667 nm fluorescence, primary screen (AID 1113).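 Further: score merges 667 nm fluorescence intensity with signal-to-noise per printed feature.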 The note with it: small-molecule microarray, higher = more signal.
The nature of assay [17]: probe aShh binding to arrayed compounds – biochemical, biotinylated probe, 635/667 nm fluorescence, primary screen (AID 1114).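 Further: probe is biotin-labelled aShh protein from a stem cell growth factor screen; measures binding of labelled protein to compounds printed on the slide; score merges feature fluorescence at 667 nm with signal-to-noise.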 The following applies: small-molecule microarray, higher = more signal.
Assay [18] is described as follows: probe aNog binding to arrayed compounds – biochemical, biotinylated probe, 635/667 nm fluorescence, primary screen (AID 1115).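 Further: probe is biotinylated aNog protein used at 0.15 µg/mL for 1 h at 4 C; z-score combines 667 nm fluorescence of each spot with its signal to noise.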 The following applies: small-molecule microarray, higher = more signal.
Assay [19] addresses Torsin-1A-interacting protein 1 (Homo sapiens) (UniProt Q5JTV8). Description: compound microarray binding of lysate hLAP1 – cell lysate, small-molecule microarray, COS7 lysate, 635/667 nm fluorescence, primary screen (AID 1116). The note with it: 635 nm fluorescence, higher = more signal.
The target in assay [20] is Alpha-bungarotoxin (Bungarus multicinctus) (UniProt P60615). As to the kind of experiment: compounds binding labelled alpha-BTX control protein – biochemical, small-molecule microarray, Alexa647 label, 635/667 nm fluorescence, artefact control for SMM control protein annotation, profiling panel (AID 1117). The note with it: alpha-BTX-A647 binding fluorescence, higher = more signal.

SMILES strings stand for the structures. Activity calls are given as the source filed them.

Left-right determination factor 2 (Homo sapiens), sequence (O00292 whole entry, looked up): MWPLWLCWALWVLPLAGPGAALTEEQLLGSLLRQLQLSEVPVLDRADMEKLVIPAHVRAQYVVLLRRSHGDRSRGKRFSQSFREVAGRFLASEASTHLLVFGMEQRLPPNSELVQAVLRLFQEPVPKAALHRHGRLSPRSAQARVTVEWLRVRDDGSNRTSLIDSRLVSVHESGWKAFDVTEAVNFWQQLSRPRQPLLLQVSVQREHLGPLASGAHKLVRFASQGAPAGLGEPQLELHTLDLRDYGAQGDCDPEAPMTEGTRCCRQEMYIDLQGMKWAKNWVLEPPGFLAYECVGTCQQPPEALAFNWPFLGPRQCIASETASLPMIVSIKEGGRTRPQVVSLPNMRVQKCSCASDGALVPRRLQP
Follistatin-related protein 3 (Homo sapiens), sequence (O95633 whole entry, looked up): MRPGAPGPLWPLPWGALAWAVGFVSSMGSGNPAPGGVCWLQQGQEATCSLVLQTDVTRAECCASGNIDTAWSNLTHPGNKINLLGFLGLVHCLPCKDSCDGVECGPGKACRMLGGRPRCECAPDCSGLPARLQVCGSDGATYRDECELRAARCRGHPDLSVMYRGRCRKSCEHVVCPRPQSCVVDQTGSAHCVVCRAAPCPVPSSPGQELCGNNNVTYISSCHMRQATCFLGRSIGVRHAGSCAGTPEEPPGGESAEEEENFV
Dickkopf-related protein 1 (Homo sapiens), sequence (O94907 whole entry, looked up): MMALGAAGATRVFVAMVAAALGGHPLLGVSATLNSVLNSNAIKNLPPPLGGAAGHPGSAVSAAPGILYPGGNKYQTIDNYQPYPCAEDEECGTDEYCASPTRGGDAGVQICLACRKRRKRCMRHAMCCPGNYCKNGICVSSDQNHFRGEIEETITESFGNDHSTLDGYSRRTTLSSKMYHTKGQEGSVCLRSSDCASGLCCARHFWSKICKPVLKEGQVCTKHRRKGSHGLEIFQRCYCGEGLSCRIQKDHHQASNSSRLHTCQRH
Torsin-1A-interacting protein 1 (Homo sapiens), sequence (Q5JTV8 whole entry, looked up): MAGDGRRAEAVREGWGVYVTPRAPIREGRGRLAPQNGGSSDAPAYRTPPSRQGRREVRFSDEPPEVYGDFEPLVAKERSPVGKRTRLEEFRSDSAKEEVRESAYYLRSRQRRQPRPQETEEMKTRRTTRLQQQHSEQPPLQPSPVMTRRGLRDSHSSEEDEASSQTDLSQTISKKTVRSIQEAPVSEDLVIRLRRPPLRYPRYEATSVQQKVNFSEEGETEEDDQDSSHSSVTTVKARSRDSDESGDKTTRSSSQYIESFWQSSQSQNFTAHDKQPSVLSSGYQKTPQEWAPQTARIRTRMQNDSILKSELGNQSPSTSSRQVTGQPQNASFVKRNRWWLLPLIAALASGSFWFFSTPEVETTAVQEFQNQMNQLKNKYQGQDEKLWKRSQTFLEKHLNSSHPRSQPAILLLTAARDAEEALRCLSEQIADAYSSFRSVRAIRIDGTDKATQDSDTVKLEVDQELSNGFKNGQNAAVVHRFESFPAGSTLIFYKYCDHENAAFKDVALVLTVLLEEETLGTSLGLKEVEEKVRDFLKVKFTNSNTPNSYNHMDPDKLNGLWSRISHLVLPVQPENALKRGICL
Alpha-bungarotoxin (Bungarus multicinctus), sequence (P60615 whole entry, looked up): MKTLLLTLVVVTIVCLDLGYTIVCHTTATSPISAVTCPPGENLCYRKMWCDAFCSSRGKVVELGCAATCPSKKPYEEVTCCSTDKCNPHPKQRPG
Fibroblast growth factor 10 (Homo sapiens), sequence (O15520 whole entry, looked up): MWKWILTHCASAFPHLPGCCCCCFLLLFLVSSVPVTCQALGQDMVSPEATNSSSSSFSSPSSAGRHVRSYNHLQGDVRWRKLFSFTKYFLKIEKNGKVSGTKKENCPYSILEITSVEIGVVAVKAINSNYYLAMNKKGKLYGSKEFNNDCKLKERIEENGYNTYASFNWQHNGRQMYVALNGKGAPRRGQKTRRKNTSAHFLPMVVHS
Epidermal growth factor receptor (Homo sapiens), sequence (P00533 whole entry, looked up): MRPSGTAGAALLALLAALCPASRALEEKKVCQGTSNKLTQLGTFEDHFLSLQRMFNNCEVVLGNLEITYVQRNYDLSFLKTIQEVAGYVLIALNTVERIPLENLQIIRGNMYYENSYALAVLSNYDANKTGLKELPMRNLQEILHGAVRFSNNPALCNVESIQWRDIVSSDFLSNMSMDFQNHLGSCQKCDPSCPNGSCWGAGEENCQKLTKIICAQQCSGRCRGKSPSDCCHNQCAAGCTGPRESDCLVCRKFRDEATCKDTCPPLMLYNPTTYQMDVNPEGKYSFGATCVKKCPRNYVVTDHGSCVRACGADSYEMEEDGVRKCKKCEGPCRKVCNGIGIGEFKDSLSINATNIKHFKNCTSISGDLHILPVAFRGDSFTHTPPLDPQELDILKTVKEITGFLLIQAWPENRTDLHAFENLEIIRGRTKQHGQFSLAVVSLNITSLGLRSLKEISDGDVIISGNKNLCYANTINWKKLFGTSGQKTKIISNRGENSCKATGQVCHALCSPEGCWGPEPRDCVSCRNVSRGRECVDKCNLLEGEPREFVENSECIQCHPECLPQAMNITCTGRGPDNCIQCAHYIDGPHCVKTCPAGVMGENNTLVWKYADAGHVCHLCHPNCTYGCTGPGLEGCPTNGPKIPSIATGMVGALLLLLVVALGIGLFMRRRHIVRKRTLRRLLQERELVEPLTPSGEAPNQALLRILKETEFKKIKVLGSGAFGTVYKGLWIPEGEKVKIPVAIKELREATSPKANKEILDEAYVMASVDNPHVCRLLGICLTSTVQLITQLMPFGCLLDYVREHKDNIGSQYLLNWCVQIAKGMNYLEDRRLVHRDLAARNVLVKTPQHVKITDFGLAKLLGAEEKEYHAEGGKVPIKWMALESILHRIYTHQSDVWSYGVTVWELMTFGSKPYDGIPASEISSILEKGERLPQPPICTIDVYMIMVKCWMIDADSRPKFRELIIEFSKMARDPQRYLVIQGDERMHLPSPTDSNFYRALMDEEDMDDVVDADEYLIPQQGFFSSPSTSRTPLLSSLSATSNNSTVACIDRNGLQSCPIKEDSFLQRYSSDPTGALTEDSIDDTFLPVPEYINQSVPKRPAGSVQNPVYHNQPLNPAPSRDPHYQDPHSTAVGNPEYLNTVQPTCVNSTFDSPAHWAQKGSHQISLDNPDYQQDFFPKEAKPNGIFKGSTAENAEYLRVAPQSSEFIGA

Turning to `CO[C@@H]1COC(=O)[C@@H]2CCCN2C(=O)CC=C[C@@H](C)[C@H](OC)COC(=O)[C@@H]2CCCN2C(=O)CC=C[C@H]1C`, the composite z-score in assay [1] was 1.29; in assay [2], -0.875; in assay [3] it was -1.33; in assay [5] it was 0.546; in assay [6] it was 0.171; in assay [7] it was 0.992. Besides, the composite z-score in [8] is 1.19; in [9], 1.27; in [10], 1.43; in assay [11], -0.699; in [13] it was 0.402; in assay [14] it was -1.35. For the same molecule, the composite z-score in assay [15] was -2.31; in assay [16], -0.156; in [17], -0.2; in assay [18], -0.201; in assay [19] it was -0.233; in assay [20] it was -1.09. For the same molecule, the z-score in assay [4] was -0.481 (inactive); in [12], 0.47.

With `CC(=O)NCCCC[C@@H]1NC(=O)[C@@H]2C[C@H](C(=O)NCCCCCNC(=O)CS)[C@H](c3ccc(O)cc3)N2C1=O`, the composite z-score in [1] is 1.45; in assay [2], -0.384; in assay [3], 0.292; in [5], -0.282; in assay [6], -0.631; in assay [7], -0.817. In addition, the composite z-score was -0.781 in assay [8]; 0.527 in assay [9]; 0.247 in [10]; 0.364 in assay [11]; -0.293 in assay [13]; -0.592 in [14]. Besides, the composite z-score in assay [15] was 0.503; in [16], -0.221; in assay [17] it was 0.0284; in assay [18] it was -0.0315; in assay [19] it was 0.0502; in [20] it was -0.46. The z-score was -1.88 (inactive) in [4] and 1.22 in assay [12].

For `C=C(CCCC)C(=O)CC[C@@H](OC(=O)c1cccnc1)c1cccc(OCCO)c1`, the composite z-score was 1.48 in assay [1]; -0.246 in [2]; 0.238 in [3]; 0.72 in assay [5]; 0.13 in assay [6]; -0.237 in [7]. Also, the composite z-score in assay [8] is -0.242; in [9] it was 0.265; in assay [10], 1.2; in assay [11] it was -0.0891; in assay [13] it was 0.0009; in assay [14], -0.708. Besides, the composite z-score in assay [15] was -1.47; in assay [16] it was -0.0213; in assay [17], -0.0977; in [18] it was 0.314; in [19], 0.469; in [20], 1.76. Besides, the figures for the z-score in assay [4] and in assay [12] were 3.57 (inactive) and -3.58, respectively.

In the case of `COCCOC(=O)N1C(=O)[C@@]2(c3cc(C#CC4=CCCCC4)ccc31)[C@H](C(=O)NC[C@H](O)c1ccccc1)[C@H]1C(=O)O[C@H](c3ccccc3)[C@H](c3ccccc3)N1[C@@H]2c1ccccc1OCCO`, the composite z-score in assay [1] was determined as 1.28; in [2], 0.659; in assay [3], 0.635; in assay [5] it was 0.533; in [6], 1.05; in assay [7] it was 0.366. The composite z-score in assay [8] was found to be 1.08; in assay [9] it was 0.599; in [10], 1.13; in assay [11] it was 0.453; in assay [13] it was 0.394; in assay [14], 1.43. Moreover, the composite z-score in assay [15] came to 0.635; in [16] it was 0.0246; in assay [17] it was 0.443; in assay [18] it was 0.216; in assay [19] it was 0.814; in assay [20], 2.18. The z-score in [4] was -1.5 (inactive); in [12], -3.01.

Regarding `C=CC[C@]1(C(=O)O)N=C(c2ccc(OCCCO)cc2)O[C@H]1c1ccccc1N=[N+]=[N-]`, the composite z-score is 1.75 in assay [1]; 0.623 in assay [2]; 1.05 in assay [3]; -0.103 in [5]; -0.335 in [6]; -0.18 in assay [7]. The composite z-score in [8] was -0.214; in assay [9], -0.651; in [10] it was 1.43; in assay [11], -0.914; in assay [13] it was -0.753; in assay [14] it was 1.74. The composite z-score in [15] is 0.768; in assay [16], 0.055; in assay [17], -0.0243; in assay [18], -0.0069; in [19] it was 1.45; in [20], 0.0298. Moreover, the z-score in [4] was -0.627 (inactive); in assay [12] it was 1.65.

On to `C=C(CCCC)C(=O)CC[C@@H](OC(C)=O)c1ccccc1OCCO`, for which the composite z-score in [1] is 1.34; in assay [2], -0.283; in [3], -0.16; in assay [5] it was -0.675; in assay [6], -1.31; in assay [7], -1.36. For the same molecule, the composite z-score in assay [8] is -1.06; in [9], -0.376; in [10], 0.857; in [11], -1.03; in [13], -0.941; in assay [14] it was -0.923. For the same molecule, the composite z-score in assay [15] is -1.13; in assay [16] it was -0.154; in assay [17] it was 0.0278; in [18], -0.618; in [19], -0.572; in assay [20], -1.31. Moreover, the results for the z-score in assay [4] and in [12] were 0.419 (inactive) and -3.42, respectively.
